The target of assay [1] is Platelet-derived growth factor receptor beta (Homo sapiens) (UniProt P09619). To be noted: at 1 µM.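 Note: each value is a mean percent inhibition.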
In assay [2] the target is Tyrosine-protein kinase FRK (Homo sapiens) (UniProt P42685). To be noted: at 0.1 µM.
Assay [3] shares this target. To be noted: at 1 µM.
The target in assay [4] is Protein-tyrosine kinase 2-beta (Homo sapiens) (UniProt Q14289). To be noted: at 0.1 µM.
For assay [5] the target is unchanged. To be noted: at 1 µM.
Assay [6] has as its target Proto-oncogene tyrosine-protein kinase receptor Ret (Homo sapiens) (UniProt P07949). To be noted: at 0.1 µM.
For assay [7] the target is unchanged. To be noted: at 1 µM.
The test system of assay [8] is Proto-oncogene tyrosine-protein kinase receptor Ret (Homo sapiens), P07949 [V804L]. To be noted: at 0.1 µM.
Chain of Proto-oncogene tyrosine-protein kinase receptor Ret (Homo sapiens), P07949 [V804L] (P07949 whole entry V804L): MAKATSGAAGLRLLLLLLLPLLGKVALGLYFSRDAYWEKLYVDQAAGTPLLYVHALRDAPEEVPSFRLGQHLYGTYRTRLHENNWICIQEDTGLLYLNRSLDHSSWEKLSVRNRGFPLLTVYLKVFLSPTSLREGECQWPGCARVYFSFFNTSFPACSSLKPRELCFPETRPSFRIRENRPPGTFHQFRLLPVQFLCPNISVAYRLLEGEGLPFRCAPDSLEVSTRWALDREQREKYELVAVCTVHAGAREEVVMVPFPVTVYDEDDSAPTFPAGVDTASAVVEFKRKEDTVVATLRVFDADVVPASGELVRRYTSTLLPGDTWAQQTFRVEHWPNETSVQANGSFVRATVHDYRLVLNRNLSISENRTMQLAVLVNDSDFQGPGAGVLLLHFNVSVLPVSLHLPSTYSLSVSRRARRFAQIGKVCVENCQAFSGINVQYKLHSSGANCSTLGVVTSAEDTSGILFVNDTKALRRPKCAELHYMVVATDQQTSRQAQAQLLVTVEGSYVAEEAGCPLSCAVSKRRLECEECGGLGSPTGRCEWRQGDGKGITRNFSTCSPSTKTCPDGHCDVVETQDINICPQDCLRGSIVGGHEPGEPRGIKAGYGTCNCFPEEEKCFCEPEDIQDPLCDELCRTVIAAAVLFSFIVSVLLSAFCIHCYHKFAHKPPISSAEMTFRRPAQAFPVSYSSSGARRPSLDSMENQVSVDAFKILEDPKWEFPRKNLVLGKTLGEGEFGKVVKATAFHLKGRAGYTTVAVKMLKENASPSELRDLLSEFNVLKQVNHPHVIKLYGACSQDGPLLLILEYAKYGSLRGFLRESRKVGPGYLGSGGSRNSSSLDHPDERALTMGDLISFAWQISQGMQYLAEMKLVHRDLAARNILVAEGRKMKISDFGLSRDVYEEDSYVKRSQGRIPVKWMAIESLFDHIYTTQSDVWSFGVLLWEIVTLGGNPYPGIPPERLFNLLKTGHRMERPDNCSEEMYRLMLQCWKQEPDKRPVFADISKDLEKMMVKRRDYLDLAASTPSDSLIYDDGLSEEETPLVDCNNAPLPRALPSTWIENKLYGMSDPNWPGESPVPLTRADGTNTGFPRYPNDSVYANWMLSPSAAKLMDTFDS
Assay [9] shares this test system. To be noted: at 1 µM.
In assay [10] the test system is Proto-oncogene tyrosine-protein kinase receptor Ret (Homo sapiens), P07949 [Y791F]. To be noted: at 0.1 µM.
Chain of Proto-oncogene tyrosine-protein kinase receptor Ret (Homo sapiens), P07949 [Y791F] (P07949 whole entry Y791F): as the sequence (P07949 whole entry V804L) above, with Y791F, L804V counted along it
Assay [11] has the same test system. To be noted: at 1 µM.
Assay [12] addresses Macrophage-stimulating protein receptor (Homo sapiens) (UniProt Q04912). To be noted: at 0.1 µM.
The target is the same in assay [13]. To be noted: at 1 µM.
The target in assay [14] is Proto-oncogene tyrosine-protein kinase ROS (Homo sapiens) (UniProt P08922). To be noted: at 0.1 µM.
Chain of Proto-oncogene tyrosine-protein kinase ROS (Homo sapiens) (P08922 whole entry): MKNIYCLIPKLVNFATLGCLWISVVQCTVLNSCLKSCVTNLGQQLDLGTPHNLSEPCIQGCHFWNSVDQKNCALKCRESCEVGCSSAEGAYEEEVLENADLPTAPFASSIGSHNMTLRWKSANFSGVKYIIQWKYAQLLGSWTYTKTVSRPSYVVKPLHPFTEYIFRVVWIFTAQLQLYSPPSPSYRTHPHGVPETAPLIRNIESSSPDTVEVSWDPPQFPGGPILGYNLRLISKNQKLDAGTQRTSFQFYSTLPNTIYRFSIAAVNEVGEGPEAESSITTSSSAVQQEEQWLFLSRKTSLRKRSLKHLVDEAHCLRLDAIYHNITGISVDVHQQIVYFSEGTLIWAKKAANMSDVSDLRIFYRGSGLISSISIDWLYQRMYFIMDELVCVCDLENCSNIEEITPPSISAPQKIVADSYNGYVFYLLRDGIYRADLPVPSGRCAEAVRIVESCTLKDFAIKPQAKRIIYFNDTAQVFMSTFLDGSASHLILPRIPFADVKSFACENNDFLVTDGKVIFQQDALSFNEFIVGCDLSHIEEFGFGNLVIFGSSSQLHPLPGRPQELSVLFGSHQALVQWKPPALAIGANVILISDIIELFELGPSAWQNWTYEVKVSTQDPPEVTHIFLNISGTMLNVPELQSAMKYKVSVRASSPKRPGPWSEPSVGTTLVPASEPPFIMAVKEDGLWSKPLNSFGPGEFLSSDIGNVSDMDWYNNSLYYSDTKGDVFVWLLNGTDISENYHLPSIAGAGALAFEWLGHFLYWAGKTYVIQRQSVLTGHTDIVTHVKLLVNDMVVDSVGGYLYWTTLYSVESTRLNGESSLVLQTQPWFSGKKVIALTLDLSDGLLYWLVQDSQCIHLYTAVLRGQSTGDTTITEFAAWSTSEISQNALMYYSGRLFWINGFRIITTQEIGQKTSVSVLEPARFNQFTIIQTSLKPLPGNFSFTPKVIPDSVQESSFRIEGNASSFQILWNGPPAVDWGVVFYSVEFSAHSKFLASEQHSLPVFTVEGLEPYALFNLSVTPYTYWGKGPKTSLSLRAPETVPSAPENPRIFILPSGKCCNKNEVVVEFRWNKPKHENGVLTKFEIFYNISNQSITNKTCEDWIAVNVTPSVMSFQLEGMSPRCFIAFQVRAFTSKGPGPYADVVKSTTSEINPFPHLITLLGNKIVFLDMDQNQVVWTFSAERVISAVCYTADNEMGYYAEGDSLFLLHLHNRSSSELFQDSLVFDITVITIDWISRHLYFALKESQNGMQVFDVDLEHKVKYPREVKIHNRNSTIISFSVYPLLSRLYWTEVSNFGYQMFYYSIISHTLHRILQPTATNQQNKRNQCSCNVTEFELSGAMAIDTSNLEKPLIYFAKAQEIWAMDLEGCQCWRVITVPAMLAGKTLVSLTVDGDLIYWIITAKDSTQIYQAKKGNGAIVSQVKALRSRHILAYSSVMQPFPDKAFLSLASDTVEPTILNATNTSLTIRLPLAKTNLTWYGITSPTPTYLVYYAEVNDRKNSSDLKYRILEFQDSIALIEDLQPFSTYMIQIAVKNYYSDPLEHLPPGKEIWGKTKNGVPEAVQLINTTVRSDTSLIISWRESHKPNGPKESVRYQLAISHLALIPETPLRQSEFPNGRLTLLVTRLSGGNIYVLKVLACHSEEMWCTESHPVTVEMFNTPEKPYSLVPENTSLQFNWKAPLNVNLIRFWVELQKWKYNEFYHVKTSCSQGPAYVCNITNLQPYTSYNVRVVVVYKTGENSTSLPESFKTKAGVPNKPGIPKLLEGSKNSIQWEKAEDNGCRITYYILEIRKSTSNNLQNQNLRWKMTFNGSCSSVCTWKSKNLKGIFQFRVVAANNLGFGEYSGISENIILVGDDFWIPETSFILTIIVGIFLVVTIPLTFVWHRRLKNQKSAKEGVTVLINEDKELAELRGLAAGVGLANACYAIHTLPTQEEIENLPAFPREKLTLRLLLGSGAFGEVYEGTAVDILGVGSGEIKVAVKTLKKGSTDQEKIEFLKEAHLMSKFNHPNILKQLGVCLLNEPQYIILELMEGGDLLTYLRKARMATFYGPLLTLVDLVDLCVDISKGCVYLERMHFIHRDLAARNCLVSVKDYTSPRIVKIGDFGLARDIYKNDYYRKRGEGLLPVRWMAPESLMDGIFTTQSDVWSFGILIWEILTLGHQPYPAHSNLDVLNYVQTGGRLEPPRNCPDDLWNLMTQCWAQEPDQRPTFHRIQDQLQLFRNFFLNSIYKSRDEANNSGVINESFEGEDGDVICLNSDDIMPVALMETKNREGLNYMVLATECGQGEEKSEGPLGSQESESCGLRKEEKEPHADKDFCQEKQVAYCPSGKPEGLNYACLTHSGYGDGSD
The target is the same in assay [15]. To be noted: at 1 µM.
The target in assay [16] is Proto-oncogene tyrosine-protein kinase Src (Homo sapiens) (UniProt P12931). To be noted: at 0.1 µM.
Chain of Proto-oncogene tyrosine-protein kinase Src (Homo sapiens) (P12931 2-536 limits assumed): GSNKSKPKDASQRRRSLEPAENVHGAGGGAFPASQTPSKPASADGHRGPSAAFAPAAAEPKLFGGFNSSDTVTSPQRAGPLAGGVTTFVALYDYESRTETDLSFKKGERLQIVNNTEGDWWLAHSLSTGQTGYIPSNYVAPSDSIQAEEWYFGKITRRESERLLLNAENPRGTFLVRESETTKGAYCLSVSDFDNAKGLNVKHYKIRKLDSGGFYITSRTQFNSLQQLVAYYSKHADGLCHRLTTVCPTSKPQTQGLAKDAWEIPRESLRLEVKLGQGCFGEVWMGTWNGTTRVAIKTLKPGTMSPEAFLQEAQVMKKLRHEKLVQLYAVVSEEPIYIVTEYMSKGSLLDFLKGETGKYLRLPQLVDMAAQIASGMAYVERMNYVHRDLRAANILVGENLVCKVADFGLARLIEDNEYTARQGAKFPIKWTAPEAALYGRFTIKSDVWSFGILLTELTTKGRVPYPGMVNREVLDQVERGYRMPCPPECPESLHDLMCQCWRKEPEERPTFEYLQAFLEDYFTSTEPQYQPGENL
Assay [17] has the same target. To be noted: at 1 µM.
In assay [18] the target is Tyrosine-protein kinase Srms (Homo sapiens) (UniProt Q9H3Y6). To be noted: at 0.1 µM.
Chain of Tyrosine-protein kinase Srms (Homo sapiens) (Q9H3Y6 whole entry): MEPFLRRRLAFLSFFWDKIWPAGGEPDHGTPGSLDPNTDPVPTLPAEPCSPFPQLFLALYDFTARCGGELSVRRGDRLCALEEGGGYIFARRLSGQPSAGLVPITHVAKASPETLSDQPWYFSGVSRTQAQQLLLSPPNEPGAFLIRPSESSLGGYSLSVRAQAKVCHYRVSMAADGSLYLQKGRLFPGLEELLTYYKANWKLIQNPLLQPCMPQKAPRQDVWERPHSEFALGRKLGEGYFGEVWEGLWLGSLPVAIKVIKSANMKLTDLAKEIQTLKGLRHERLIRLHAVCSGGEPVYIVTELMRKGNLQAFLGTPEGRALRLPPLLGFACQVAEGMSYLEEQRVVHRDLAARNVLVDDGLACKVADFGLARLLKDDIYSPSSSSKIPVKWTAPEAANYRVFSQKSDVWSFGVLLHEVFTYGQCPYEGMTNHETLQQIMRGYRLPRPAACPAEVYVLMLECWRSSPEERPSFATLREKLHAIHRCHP
Assay [19] shares this target. To be noted: at 1 µM.
For assay [20], the target named is Tyrosine-protein kinase SYK (Homo sapiens) (UniProt P43405). To be noted: at 0.1 µM.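 Note: reported percentages are mean inhibition values for SYK.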

Chain of Proto-oncogene tyrosine-protein kinase receptor Ret (Homo sapiens) (P07949 whole entry): as the sequence (P07949 whole entry V804L) above, with L804V counted along it
Chain of Tyrosine-protein kinase FRK (Homo sapiens) (P42685 whole entry): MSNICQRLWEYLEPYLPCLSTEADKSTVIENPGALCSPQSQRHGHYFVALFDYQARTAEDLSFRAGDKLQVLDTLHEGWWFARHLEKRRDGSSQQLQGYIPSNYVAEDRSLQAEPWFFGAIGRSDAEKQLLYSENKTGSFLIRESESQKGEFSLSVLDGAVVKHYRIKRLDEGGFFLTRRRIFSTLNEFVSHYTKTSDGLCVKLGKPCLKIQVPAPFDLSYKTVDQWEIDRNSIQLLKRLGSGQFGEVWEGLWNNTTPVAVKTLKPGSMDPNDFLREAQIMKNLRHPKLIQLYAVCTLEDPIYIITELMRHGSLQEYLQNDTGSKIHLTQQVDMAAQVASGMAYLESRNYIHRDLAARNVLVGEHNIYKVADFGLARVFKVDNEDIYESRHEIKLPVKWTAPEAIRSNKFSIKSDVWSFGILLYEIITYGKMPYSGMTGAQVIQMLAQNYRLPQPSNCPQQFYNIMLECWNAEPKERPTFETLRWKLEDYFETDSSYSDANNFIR

As usually defined, the inhibition is the change of the read-out against control, counted positive when it falls. Take `CS(=O)(=O)Nc1cccc(-c2ccc3c(NC(=O)C4CC4)n[nH]c3c2)c1`: the inhibition in assay [1] was 7.8%; in [2] it was 0.86%; in [3] it was 0.42%; in assay [4] it was 2.77%; in assay [5], 3.01%; in assay [6] it was -0.07%. Further, the inhibition in assay [7] is 15.4%; in assay [8], -3.08%; in assay [9] it was -1.31%; in [10], 1.94%; in assay [11], -0.36%; in assay [12], -6.3%. Further, the inhibition is -6.45% in assay [13]; 3.6% in [14]; 2.79% in assay [15]; 1.2% in assay [16]; 4.09% in assay [17]; 1.35% in [18]. Besides, the inhibition is -2.43% in assay [19] and -1.34% in assay [20].

On to `Cc1ccc(Nc2ccnc(Nc3cccc(C(N)=O)c3)n2)cc1O`, for which the inhibition in assay [1] was found to be 79.7%; in assay [2], 48.6%; in assay [3], 87.6%; in [4], 9.71%; in assay [5] it was 47.8%; in assay [6], 73.5%. Also, the inhibition in [7] is 85.7%; in assay [8] it was 11.7%; in assay [9], 49.7%; in assay [10], 74.6%; in [11] it was 88.7%; in assay [12], 0.19%. Besides, the inhibition in assay [13] is 13.3%; in assay [14], 17.4%; in [15] it was 61.4%; in assay [16], 78.3%; in assay [17], 90.7%; in [18], 10.8%. Also, the inhibition in assay [19] was 41%; in assay [20], -7.65%.

`Cc1ccc2c(-c3ccnc(Nc4cccc(C(F)(F)F)c4)n3)c(-c3ccccc3)nn2n1`: the inhibition in [1] came to 85.2%; in [2], 5%; in assay [3], 30.1%; in [4], 16.5%; in assay [5], 59.5%; in assay [6], 15.4%. In addition, the inhibition was determined as 51% in assay [7]; 2.52% in assay [8]; 3.3% in [9]; 6.2% in [10]; 37.9% in [11]; 2.85% in [12]. The inhibition in assay [13] was determined as 13.6%; in [14], 7.31%; in assay [15] it was 9.43%; in assay [16], 25.3%; in assay [17] it was 72.9%; in [18] it was 1.71%. Also, the results for the inhibition in assay [19] and in assay [20] were 22.1% and 0.45%, respectively.

As for `NS(=O)(=O)c1ccc(-c2cc3ccncc3cc2OCc2ccccc2)cc1`, the inhibition worked out at 8.53% in assay [1]; 2% in assay [2]; 1.07% in assay [3]; 7.81% in [4]; 13.4% in [5]; 2.04% in assay [6]. Moreover, the inhibition amounted to 8.69% in [7]; 2.23% in assay [8]; 5.47% in assay [9]; 5.72% in [10]; 8.79% in [11]; 3.44% in assay [12]. The inhibition in assay [13] was 8.77%; in assay [14] it was 5.03%; in [15] it was 11%; in assay [16] it was -0.21%; in [17], 6.83%; in assay [18] it was 0.62%. In addition, the inhibition in assay [19] came out at 1.62%; in [20], 2.96%.

With `Nc1nccc(C#Cc2cncnc2Nc2ccc(OCc3cccc(F)c3)c(Cl)c2)n1`, the inhibition was 11.6% in assay [1]; 2.59% in assay [2]; 0.85% in assay [3]; 8.24% in assay [4]; 14.2% in [5]; 1.17% in assay [6]. Further, the inhibition was 5.76% in assay [7]; 10.1% in assay [8]; 15% in assay [9]; 4.88% in assay [10]; 10.5% in assay [11]; -0.99% in assay [12]. Also, the inhibition in assay [13] came out at 9.09%; in assay [14], 7.35%; in [15], 16.2%; in [16], 0.36%; in assay [17], 7.62%; in assay [18], 0.29%. Also, the inhibition in [19] was -3.68%; in assay [20] it was -6.1%.

For the molecule `CCS(=O)(=O)c1ccc(OC)c(Nc2ncc(-c3cccc(OC)c3)o2)c1`, the inhibition turned out to be 74.8% in [1]; 4.05% in [2]; 26.9% in assay [3]; 6.52% in assay [4]; 10.9% in assay [5]; 21.9% in assay [6]. The inhibition is 68.5% in assay [7]; 7.11% in assay [8]; 44.1% in assay [9]; 22.6% in assay [10]; 67.1% in assay [11]; 3.89% in assay [12]. For the same molecule, the inhibition amounted to 3.42% in [13]; 9.78% in assay [14]; 43.3% in assay [15]; 30.7% in [16]; 79.4% in [17]; 2.74% in [18]. Moreover, the inhibition in assay [19] is 30.6%; in [20], -0.11%.

For `COC(=O)Nc1nc2cc(Oc3ccc(NC(=O)Nc4cccc(Br)c4)cc3)ccc2[nH]1`, the inhibition in assay [1] was 35.9%; in assay [2] it was 2.82%; in assay [3], 1.12%; in assay [4], 5.36%; in [5], 9.53%; in assay [6], 69.7%. The inhibition is 80.6% in assay [7]; 37.5% in [8]; 66.5% in [9]; 66.4% in assay [10]; 84.4% in assay [11]; 1.47% in assay [12]. The inhibition in [13] was 2.5%; in [14], 4.26%; in assay [15], 3.1%; in [16], 3.27%; in assay [17] it was 6.9%; in assay [18] it was 2.26%. The results for the inhibition in [19] and in [20] were 3.49% and -1.46%, respectively.

With `O=S(=O)(CCOCc1ccc(-c2ccc3ncnc(Nc4ccc(OCc5cccc(F)c5)c(Cl)c4)c3c2)o1)c1ccccc1`, the inhibition in assay [1] is 7.33%; in assay [2], 1.09%; in [3], 0.79%; in assay [4], 4.11%; in assay [5], 8.55%; in assay [6], 5.25%. Further, the inhibition amounted to 5.38% in assay [7]; 6.3% in assay [8]; 10.1% in assay [9]; 7.95% in assay [10]; 7.27% in assay [11]; 3.62% in assay [12]. For the same molecule, the inhibition is 1.46% in assay [13]; 2.65% in assay [14]; 3.57% in assay [15]; 0.66% in assay [16]; 0.4% in assay [17]; -1.31% in [18]. Besides, the inhibition in [19] was -2.52%; in assay [20] it was 1.93%.

On to `Cc1cc(O)cc(C)c1/C=C/c1cncc(C(=O)N(C)C)c1`, for which the inhibition was 10% in assay [1]; -0.14% in assay [2]; 1.73% in assay [3]; 5.04% in [4]; 3.05% in assay [5]; 8.48% in assay [6]. Further, the inhibition in assay [7] was found to be 11.8%; in [8], 6.64%; in assay [9] it was 9.06%; in [10], 8.23%; in assay [11] it was 11.9%; in assay [12], 4.1%. Moreover, the inhibition in [13] turned out to be 11%; in assay [14], 3.04%; in assay [15] it was 7.84%; in [16] it was 1.66%; in assay [17], 7.43%; in assay [18], 0.98%. Besides, the inhibition in [19] was 1.27%; in [20], -1.67%.

`Cc1ccc2c(c1)/C(=N/Nc1ccc(S(N)(=O)=O)cc1)C(=O)N2`: the inhibition in assay [1] is 31.7%; in assay [2], -0.61%; in assay [3], 0.7%; in assay [4], 1.76%; in assay [5], 0.28%; in [6] it was 3.85%. For the same molecule, the inhibition was 18.8% in assay [7]; 7.64% in assay [8]; 35.4% in [9]; 8.06% in assay [10]; 18.2% in [11]; -3.95% in assay [12]. Further, the inhibition in [13] was -1.57%; in [14], 2.42%; in [15], 4.27%; in assay [16] it was 0.59%; in [17] it was 6.44%; in assay [18], -1.38%. For the same molecule, the inhibition in assay [19] was -2.68%; in [20] it was 2.17%.

For the molecule `CN(C)C(=O)O[C@H]1CN[C@H](C#Cc2cc3ncnc(Nc4ccc(OCc5cccc(F)c5)c(Cl)c4)c3s2)C1`, the inhibition is 6.43% in assay [1]; 1.37% in assay [2]; 1.4% in assay [3]; 6.18% in [4]; 3.98% in [5]; 4.97% in assay [6]. In addition, the inhibition in assay [7] was found to be 19.5%; in [8], 3.2%; in [9], 4.12%; in assay [10], 3.68%; in [11], 9.1%; in [12] it was 1.31%. The inhibition amounted to 5.82% in [13]; 4.25% in assay [14]; 4.65% in [15]; 3.86% in assay [16]; 6.56% in assay [17]; 0.59% in [18]. The inhibition is 0.93% in [19] and -7.75% in [20].

Consider `C[C@@H](Oc1cc(-n2cnc3ccc(OCC4CCN(C)CC4)cc32)sc1C(N)=O)c1ccccc1C(F)(F)F`, for which the inhibition in assay [1] is 81.5%; in [2], -0.4%; in assay [3] it was 0.5%; in [4] it was -2.32%; in assay [5], 6.22%; in assay [6] it was 2.63%. For the same molecule, the inhibition in assay [7] was 11.6%; in assay [8] it was 2.09%; in [9] it was 18.5%; in assay [10] it was 1.2%; in assay [11], 18.4%; in [12], -0.38%. Further, the inhibition in assay [13] was 9.36%; in [14] it was 0.2%; in [15] it was 7.21%; in assay [16], -1.27%; in assay [17], 21.3%; in assay [18] it was 1.72%. Also, the inhibition was found to be 2.5% in assay [19] and 0.48% in assay [20].

For the molecule `FC(F)(F)c1ccc(-c2nn3ncccc3c2-c2ccnc(Nc3ccc4c(c3)OCCO4)n2)cc1`, the inhibition in assay [1] was 17.4%; in [2] it was 1.38%; in [3], 2.35%; in assay [4], 2.83%; in assay [5], 1.96%; in assay [6], 8.08%. For the same molecule, the inhibition in [7] stood at 29.2%; in assay [8] it was 9.12%; in assay [9], 14.3%; in assay [10], 8.67%; in assay [11], 43.9%; in assay [12], 11.8%. The inhibition in assay [13] came to 0.63%; in assay [14], 7.87%; in assay [15], 9.43%; in assay [16] it was 0.84%; in [17] it was 15.8%; in assay [18] it was 8.49%. The inhibition in [19] amounted to 8.73%; in [20], 3.37%.

These data come from ChEMBL document CHEMBL1961873, “Compounds: GSK PKIS; Assays: Nanosyn kinase panel” (2012).
